Laboratory results as given in PubChem BioAssay.
Activity calls are given as the source filed them. Unless noted, how the calls were made is not given here.

Experiments:
[1] = compounds binding Alexa647 anti-His antibody – biochemical, small-molecule microarray, 635 nm fluorescence, artefact control for SMM control protein annotation, primary screen (AID 1128); details: higher = more signal;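 further: score merges feature fluorescence with signal-to-noise for each printed compound spot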
[2] = tested on: Human papillomavirus type 1a E7 protein (residues 1-88); experiment: HPV1a E7 small-molecule binders, primary screen, biochemical, small-molecule microarray, residues 1-88, 635 nm (AID 1129); details: small-molecule microarray binding, fluorescence 635 nm; higher = more signal
[3] = biological target: Focal adhesion kinase 1 (Homo sapiens) (UniProt Q05397); experiment: PTK2 protein binding on printed compound slides – biochemical, small-molecule microarray, 635/667 nm fluorescence, BSA, DTT, primary screen (AID 1130); details: 635 nm fluorescence, higher = more signal;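 further: composite of spot emission at 667 nm and signal to noise over triplicate slides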
[4] = tested on: Fibrinogen (Alexa647-labelled); experiment: Alexa647-fibrinogen binding to printed small molecules – biochemical, small-molecule microarray, 635/667 nm fluorescence, artefact control for SMM control-protein annotation, profiling panel (AID 1131); details: fibrinogen-A647 binding fluorescence, higher = more signal;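 further: z-score merges 667 nm fluorescence with per-spot signal-to-noise over triplicate slides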
[5] = biological target: Follistatin (Homo sapiens) (UniProt P19883); experiment: FST protein binding to printed compounds – biochemical, small-molecule microarray, 635/667 nm fluorescence, primary screen (AID 1132); details: 635 nm fluorescence, higher = more signal
[6] = biological target: Fibroblast growth factor 2 (Homo sapiens) (UniProt P09038); experiment: basic fibroblast growth factor binding to printed compounds – biochemical, small-molecule microarray, 635/667 nm fluorescence, primary screen (AID 1133); details: FGF2, fluorescence 635/667, higher = more signal
[7] = JC-1 mitochondrial potential readout, lung cancer cells – cell-based, A549, JC-1 fluorescence, basal, 24 h, 100 nL, profiling panel (AID 1138); details: higher = more signal;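 further: A549 lung adenocarcinoma cells under basal conditions with no added stimulus; test concentration not given here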
[8] = tested on: Lefty1; experiment: Lefty1 protein binding to printed compounds – biochemical, small-molecule microarray, 635/667 nm fluorescence, primary screen (AID 1139); details: fluorescence 635/667, higher = more signal
[9] = tested on: wheat germ agglutinin (Triticum aestivum), Alexa647-labelled; experiment: Alexa647-WGA lectin binding to printed small molecules – biochemical, small-molecule microarray, 635/667 nm fluorescence, artefact control for SMM control-protein annotation, profiling panel (AID 1140); details: WGA-A647 binding, 635 nm fluorescence, higher = more signal;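 further: score merges 667 nm feature emission with signal to noise over triplicate slides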
[10] = biological target: Luciferin 4-monooxygenase (Photinus pyralis) (UniProt P08659); experiment: inhibition of purified Photinus pyralis luciferase – biochemical, luminescence, purified enzyme, 2006 set, primary screen (AID 1141); details: purified firefly luciferase, SteadyGlo luminescence, 30 min; higher = more signal, called active from +8 up or from −8 down;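 further: cell-free assay with purified firefly luciferase at 100 ng per well in PBS; test concentration not given here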
[11] = tested on: Wnt5a (protein binding on small-molecule microarray); experiment: small molecules binding Wnt5a protein – biophysical, small-molecule microarray, 635/667 nm fluorescence, primary screen (AID 1142); details: 635 nm fluorescence, higher = more signal;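 further: fluorescence read at 667 nm with signal to noise per printed feature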
[12] = ATP-based viability of Huh7 replicon cells – cell-based, CellTiter-Glo luminescence, basal, 48 h, cytotoxicity control for HCV replication inhibitor project, primary screen (AID 1143); details: higher = more signal, called active from +8 up or from −8 down;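 further: Huh7 hepatoma cells carrying a hepatitis C replication reporter with no stimulus; test concentration not given here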
[13] = Pseudomonas biofilm growth suppression – PAO1 strain, BacTiter-Glo luminescence, LB-PBS, primary screen (AID 1144); details: P. aeruginosa PAO1 biofilm, 12 h, higher = more signal
[14] = basal CRE-LacZ reporter activity in PC12 – cell-based, unstimulated, primary screen (AID 1145); details: no forskolin, luminescence, 4.5 h, higher = more signal, called active from +8 up or from −8 down
[15] = forskolin-driven CRE-LacZ activity in PC12 – cell-based, CRE-LacZ reporter, forskolin-stimulated, primary screen (AID 1146); details: luminescence, 4.5 h, higher = more signal, called active from +8 up or from −8 down;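 further: PC12 cells with 6xCRE LacZ reporter stimulated by forskolin 10 µM; beta-galactosidase reporter signal reflecting CREB driven transcription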
[16] = biological target: Streptavidin (Streptomyces avidinii) (UniProt P22629); experiment: compounds binding control protein streptavidin – biophysical, small-molecule microarray, 635/667 nm fluorescence, artefact control for SMM compound annotation, primary screen (AID 1147); details: higher = more signal;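 further: signal reflects streptavidin binding to arrayed compounds as a control protein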
[17] = probe aInhba binding on compound microarray – biochemical, small-molecule microarray, 635/667 nm fluorescence, primary screen (AID 1148); details: higher = more signal;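 further: score merges 667nm spot fluorescence with signal-to-noise for antibody binding to printed compounds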
[18] = biological target: Torsin-1A (Homo sapiens) (UniProt O14656); experiment: TOR1A wild-type binding on microarray – cell lysate, small-molecule microarray, lysate, 635/667 nm, primary screen (AID 1149); details: COS7 hTOR1A-WT lysate, 635 nm fluorescence, higher = more signal
[19] = biological target: Torsin-1A (Homo sapiens) (UniProt O14656); experiment: torsin A mutant lysate binding on microarrays – cell lysate, small-molecule microarray, COS7 lysate, 635/667 nm fluorescence, primary screen (AID 1150); details: COS7 hTOR1A mutant lysate, 635 nm fluorescence, higher = more signal;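 further: score pools 667 nm emission and signal to noise measuring lysate protein binding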
[20] = tested on: Sonic hedgehog protein (Shh); experiment: Sonic hedgehog microarray binding compounds – biochemical, small-molecule microarray, 635/667 nm fluorescence, primary screen (AID 1151); details: 635 nm fluorescence, higher = more signal;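 further: Shh protein binding to compounds spotted on small-molecule microarray slides; score combines spot fluorescence intensity with signal-to-noise across triplicate slides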

Sequence of Luciferin 4-monooxygenase (Photinus pyralis) (P08659 whole entry, looked up): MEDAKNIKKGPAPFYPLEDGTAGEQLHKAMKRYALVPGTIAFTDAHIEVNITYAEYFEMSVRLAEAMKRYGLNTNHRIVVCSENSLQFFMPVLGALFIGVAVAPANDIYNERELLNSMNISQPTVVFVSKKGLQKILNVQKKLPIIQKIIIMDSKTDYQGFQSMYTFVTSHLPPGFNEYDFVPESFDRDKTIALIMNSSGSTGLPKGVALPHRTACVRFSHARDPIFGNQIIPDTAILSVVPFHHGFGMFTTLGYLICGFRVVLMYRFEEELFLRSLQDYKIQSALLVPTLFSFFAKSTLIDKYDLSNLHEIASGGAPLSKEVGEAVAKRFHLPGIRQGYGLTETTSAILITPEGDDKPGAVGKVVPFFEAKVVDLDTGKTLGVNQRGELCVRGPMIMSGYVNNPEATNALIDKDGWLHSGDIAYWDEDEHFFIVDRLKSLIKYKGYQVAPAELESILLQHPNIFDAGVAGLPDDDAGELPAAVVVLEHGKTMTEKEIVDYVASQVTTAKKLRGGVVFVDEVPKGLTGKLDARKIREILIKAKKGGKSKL
Sequence of Focal adhesion kinase 1 (Homo sapiens) (Q05397 whole entry, looked up): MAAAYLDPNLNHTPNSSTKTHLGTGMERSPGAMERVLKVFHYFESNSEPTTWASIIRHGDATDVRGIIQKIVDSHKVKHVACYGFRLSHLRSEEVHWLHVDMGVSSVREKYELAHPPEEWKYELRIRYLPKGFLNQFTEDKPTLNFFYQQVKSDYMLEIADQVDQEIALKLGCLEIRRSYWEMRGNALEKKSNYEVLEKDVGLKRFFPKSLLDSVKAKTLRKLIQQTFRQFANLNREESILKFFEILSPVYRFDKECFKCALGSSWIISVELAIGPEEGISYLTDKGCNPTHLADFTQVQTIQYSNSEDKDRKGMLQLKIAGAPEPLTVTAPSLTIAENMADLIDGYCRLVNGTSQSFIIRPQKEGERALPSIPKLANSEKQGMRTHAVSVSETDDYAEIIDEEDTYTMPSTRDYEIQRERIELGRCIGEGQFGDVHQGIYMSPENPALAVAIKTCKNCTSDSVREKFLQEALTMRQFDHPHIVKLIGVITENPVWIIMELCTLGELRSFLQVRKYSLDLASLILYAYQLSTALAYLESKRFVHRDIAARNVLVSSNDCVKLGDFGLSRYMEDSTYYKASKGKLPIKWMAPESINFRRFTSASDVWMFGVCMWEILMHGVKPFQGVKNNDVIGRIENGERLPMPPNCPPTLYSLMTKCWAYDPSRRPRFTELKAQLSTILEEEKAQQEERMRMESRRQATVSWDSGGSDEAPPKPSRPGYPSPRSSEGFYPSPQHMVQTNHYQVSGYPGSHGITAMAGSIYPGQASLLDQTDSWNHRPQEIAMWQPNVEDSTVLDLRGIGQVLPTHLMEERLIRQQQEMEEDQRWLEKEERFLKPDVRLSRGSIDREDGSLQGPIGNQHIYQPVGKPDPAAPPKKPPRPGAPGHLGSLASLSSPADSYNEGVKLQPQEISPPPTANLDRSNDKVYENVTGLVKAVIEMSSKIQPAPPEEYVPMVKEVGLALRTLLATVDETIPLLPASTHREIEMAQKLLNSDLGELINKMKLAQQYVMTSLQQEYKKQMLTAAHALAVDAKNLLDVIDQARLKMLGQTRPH
Sequence of Fibroblast growth factor 2 (Homo sapiens) (P09038 whole entry, looked up): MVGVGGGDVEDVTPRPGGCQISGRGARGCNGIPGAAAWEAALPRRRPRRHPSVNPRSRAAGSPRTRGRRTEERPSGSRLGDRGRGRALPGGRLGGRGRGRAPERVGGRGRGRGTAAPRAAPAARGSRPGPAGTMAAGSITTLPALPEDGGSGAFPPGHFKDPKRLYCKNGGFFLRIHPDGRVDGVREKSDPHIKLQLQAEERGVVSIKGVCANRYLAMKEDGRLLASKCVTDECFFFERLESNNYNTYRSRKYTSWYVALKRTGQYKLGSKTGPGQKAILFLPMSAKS
Sequence of Streptavidin (Streptomyces avidinii) (P22629 whole entry, looked up): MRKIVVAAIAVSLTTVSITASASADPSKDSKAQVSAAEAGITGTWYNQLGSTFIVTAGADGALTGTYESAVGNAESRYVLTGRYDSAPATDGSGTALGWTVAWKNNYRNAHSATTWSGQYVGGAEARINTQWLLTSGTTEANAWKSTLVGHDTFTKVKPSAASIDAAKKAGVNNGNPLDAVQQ
Sequence of Torsin-1A (Homo sapiens) (O14656 whole entry, looked up): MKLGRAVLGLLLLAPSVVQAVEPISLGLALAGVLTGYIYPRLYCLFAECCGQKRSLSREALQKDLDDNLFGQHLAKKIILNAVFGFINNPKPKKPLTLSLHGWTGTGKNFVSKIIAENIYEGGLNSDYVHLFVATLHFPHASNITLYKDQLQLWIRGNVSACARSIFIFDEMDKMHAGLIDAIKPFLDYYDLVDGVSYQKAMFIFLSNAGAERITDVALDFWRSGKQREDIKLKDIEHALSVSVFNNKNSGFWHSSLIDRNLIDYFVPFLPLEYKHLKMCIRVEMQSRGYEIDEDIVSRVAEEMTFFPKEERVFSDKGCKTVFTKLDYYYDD
Sequence of Follistatin (Homo sapiens) (P19883 whole entry, looked up): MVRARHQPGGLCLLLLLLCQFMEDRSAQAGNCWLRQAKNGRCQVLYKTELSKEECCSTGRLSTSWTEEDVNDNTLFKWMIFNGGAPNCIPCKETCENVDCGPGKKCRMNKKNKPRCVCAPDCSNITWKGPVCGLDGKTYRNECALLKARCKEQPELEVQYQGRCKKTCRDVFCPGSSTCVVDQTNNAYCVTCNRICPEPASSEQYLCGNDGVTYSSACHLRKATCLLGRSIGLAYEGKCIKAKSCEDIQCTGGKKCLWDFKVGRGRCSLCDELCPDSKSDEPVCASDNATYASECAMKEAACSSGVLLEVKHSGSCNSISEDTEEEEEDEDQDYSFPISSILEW

SMILES | composite z-score [1] | composite z-score [2] | composite z-score [3] | composite z-score [4] | composite z-score [5] | composite z-score [6] | z-score [7] | composite z-score [8] | composite z-score [9] | z-score [10] | composite z-score [11] | z-score [12] | z-score [13] | z-score [14] | z-score [15] | composite z-score [16] | composite z-score [17] | composite z-score [18] | composite z-score [19] | composite z-score [20]
O=C(NN=C1C[C@@H](O)[C@@H](O)[C@@H]2[C@@H]3C(=O)N(C4CCCCC4)C(=O)[C@@H]3CC[C@@H]12)OCc1ccccc1 | 0.0161 | 0.139 | 0.0639 | 0.294 | 0.0434 | 0.243 | 0.163 | -0.0104 | -0.132 | -0.427 (inactive) | -0.03 | 0.0845 (inactive) | 1.15 (inactive) | 1.79 (inactive) | 0.0171 (inactive) | -0.225 | -0.384 | 0.205 | -0.0666 | -0.364
C[C@@H](c1ccccc1)N1C(=O)[C@H]2[C@H]3[C@H](O)[C@H](O)CC(=NO[C@@H]4O[C@H](CO)[C@@H](O)[C@H](O)[C@H]4O)[C@@H]3CC[C@H]2C1=O | 0.26 | 0.585 | -0.0533 | 0.19 | 0.31 | 0.281 | 0.269 | 0.351 | -0.0604 | 0.351 (inactive) | 0.0794 | 0.401 (inactive) | -0.783 (inactive) | -0.566 (inactive) | 0.331 (inactive) | 0.238 | -0.0626 | 1.1 | 0.907 | 0.116
O=c1n(Cc2cc3c(cc2Cl)OCO3)c(=O)n2n1CC[C@@H]1C(=NOCc3ccccc3)[C@H]3O[C@H]3[C@@H](O)[C@@H]12 | 0.559 | 0.459 | -0.0758 | 0.623 | 0.444 | 0.784 | 0.679 | 0.716 | 0.125 | -1.8 (inactive) | 0.141 | -0.742 (inactive) | 0.692 (inactive) | 0.16 (inactive) | 1.87 (inactive) | 0.767 | -0.0509 | 0.582 | 0.223 | 0.365
O=C1[C@H]2[C@H]3[C@H](O)[C@H](O)CC(=NOCc4ccccc4)[C@@H]3CC[C@H]2C(=O)N1C[C@@H]1CCCO1 | -0.016 | -0.182 | 0.205 | 0.237 | -0.0829 | 0.0592 | -0.485 | -0.0955 | -0.396 | 0.903 (inactive) | 0.0388 | 0.379 (inactive) | -0.614 (inactive) | -0.115 (inactive) | 0.105 (inactive) | 0.632 | -0.157 | 0.304 | 0.198 | 0.317
CO[C@H]1COC(=O)[C@@H](C)COC(=O)[C@H](C)NC(=O)CC=C[C@H]1C | -0.79 | -0.764 | -0.113 | -0.47 | 1.31 | 0.871 | 0.853 | 1.58 | -0.379 | -0.185 (inactive) | 0.0392 | -0.378 (inactive) | 0.371 (inactive) | -0.115 (inactive) | -0.959 (inactive) | -0.639 | -0.176 | 1.15 | 0.991 | 1.6
CCOC(=O)C1=NO[C@]2(C=C(Br)C3(OCCCO3)[C@H]3O[C@H]32)C1 | -0.765 | -0.57 | -0.428 | 0.185 | -0.599 | -0.285 | -0.242 | -0.168 | 0.513 | 0.163 (inactive) | 0.0562 | 0.974 (inactive) | 0.892 (inactive) | -0.254 (inactive) | 1.65 (inactive) | -0.468 | -0.163 | 0.748 | 1.42 | 0.0095
CCOC(=O)[C@H](CC(C)C)NC(=O)CCC1CC(OC(=O)NCCc2ccc(F)cc2)CC2(CCCC(COC(=O)NCCOc3ccccc3)O2)O1 (stereo not given in full) | 0.744 | 0.698 | 0.231 | 0.985 | 0.826 | 0.692 | 0.0542 | 1.35 | 0.394 | 0.96 (inactive) | 0.32 | -1.81 (inactive) | -0.446 (inactive) | 0.469 (inactive) | 0.127 (inactive) | 0.939 | 0.336 | 0.0137 | 0.15 | 1.01
CO[C@@H]1COC(=O)CC=C[C@@H](C)[C@H](OC)COC(=O)[C@@H](C)COC(=O)CC=C[C@H]1C | -0.227 | -1.38 | -0.482 | -1.39 | 1.18 | 0.867 | 1.2 | 1.24 | -0.839 | -0.798 (inactive) | -0.451 | -0.128 (inactive) | 0.416 (inactive) | 0.518 (inactive) | -0.14 (inactive) | 0.0524 | -0.266 | 1.4 | 0.381 | 1.68
CC(=O)OC[C@H]1O[C@H](C#Cc2ccccc2)C=C[C@@H]1OC(C)=O | -0.223 | 0.262 | -0.203 | 0.81 | 0.272 | 0.271 | 0.277 | 0.517 | -0.361 | -2.26 (inactive) | -0.118 | -2.96 (inactive) | 0.908 (inactive) | -0.256 (inactive) | 3.76 (inactive) | 0.0752 | -0.182 | 0.398 | -0.0454 | 0.337
O=c1n(Cc2cc3c(cc2Cl)OCO3)c(=O)n2n1CC[C@@H]1C(=NOC[C@@H](O)COCc3ccco3)[C@H]3O[C@H]3[C@@H](O)[C@@H]12 | 0.0465 | 0.642 | -0.0676 | 0.354 | 0.568 | 0.546 | -0.15 | 0.414 | 0.004 | -0.357 (inactive) | 0.127 | 0.376 (inactive) | -1.11 (inactive) | 0.975 (inactive) | 0.819 (inactive) | 1.02 | 0.0084 | 0.365 | 0.156 | 0.344
